Assay results reported in ChEMBL document CHEMBL1156829.
Over roughly 5,400 compounds, “IFI” has its median near 2; the highest 2% begin near 22. This excerpt belongs to a sample that is enriched for the highest values.

Test: NOVARTIS: Inhibition Frequency Index (IFI) - the number of HTS assays where a compound showed > 50% inhibition/induction, expressed as a percentage of the number of assays in which the compound was tested.
Format: functional

| Structure (SMILES) | IFI [%] |
| --- | --- |
| CC1(C)C2CCC(C2)C1(C)NC(=S)NN=Cc1ccccn1 (stereo not given) | 26 |
| Cn1c2c([n+](C)c1CCl)C(=O)c1ccccc1C2=O | 35.7 |
| CCOc1ccc(-c2nc(NC(=O)CS(=O)(=O)c3ccccc3)sc2C)cc1 | 0 |
| CCCC[n+]1c(C=C2C=Cc3ccccc3N2CC)sc2ccccc21 | 11.1 |
| CCCCCC[P+](N(CCC)CCC)(N(CCC)CCC)N(CCC)CCC | 29.1 |
| CCN1C(=Cc2sc3ccc(Cl)cc3[n+]2CC)C=Cc2cc(OC)ccc21 | 15.4 |
| CC[C@@H](C(=O)[C@@H](C)[C@@H](O)[C@H](C)CCc1ccc(C)c(O)c1C(=O)O)[C@H]1O[C@](CC)([C@H]2CC[C@](O)(CC)[C@@H](C)O2)C[C@@H]1C | 26.9 |
| Cc1c(-c2ccccc2)c2ccccc2n1CCc1ccc(C)[n+](C)c1 | 1.22 |
| CCN1/C(=C/C2=CC(=C/c3sc4ccccc4[n+]3CC)/CC(C)(C)C2)C=Cc2ccccc21 | 9.43 |
| CCN1/C(=C/c2sc3ccccc3[n+]2CC)C=Cc2cc(NC(C)=O)ccc21 | 7.69 |
| CC(=O)N(C1=C(N(C)C)C(=O)c2ccccc2C1=O)c1ccc(Cl)c(Cl)c1 | 7.69 |
| Cc1ccc(S(=O)(=O)Oc2ccc(C=NN=C(N)N)cc2)cc1 | 0 |
| O=C(Cc1ccccc1)Nc1ccc(C(=O)Nc2ccc(-c3nc4ccc(NC(=O)c5ccc(NC(=O)Cc6ccccc6)cc5)c(Cl)c4[nH]3)cc2)cc1 | 7.58 |
| CCC(c1nc2ccccc2c(=O)n1CC)N1CCN(C(=O)Nc2ccccc2C(F)(F)F)CC1 (stereo not given) | 2.08 |
| CC(=O)NCCc1ccc(O)cc1 | 1.48 |
| CCN1/C(=C/c2sc3ccc(-c4ccccc4)cc3[n+]2CCO)C=Cc2ccccc21 | 7.14 |
| CCN1/C(=C/c2sc3ccc(I)cc3[n+]2CC)C=Cc2ccccc21 | 15.4 |
| CCc1ccc(-n2c(C(CC)N(CCC(C)C)C(=O)Nc3ccc(Cl)c(Cl)c3)nc3ccccc3c2=O)cc1 (stereo not given) | 6.67 |
| CCOc1cccc2oc(=O)c(C(=O)Nc3cc(C(C)(C)C)on3)cc12 | 0 |
| CCCN1/C(=C/c2sc3ccccc3[n+]2CC)C=Cc2ccccc21 | 23.1 |
| Cc1ccc(NC(=O)C2CSC(c3cccc(F)c3)N2C(=O)c2ccc(C(C)(C)C)cc2)cc1C (stereo not given) | 4.25 |
| CCN1/C(=C/c2sc3ccc(-c4ccccc4)cc3[n+]2CCO)C=Cc2cc(OC)ccc21 | 7.14 |
| CC(=O)N(C1=C(N2CCOCC2)C(=O)c2ccccc2C1=O)c1ccc(F)cc1 | 24.7 |
| C=CCSc1nc2sc3c(c2c(=O)n1-c1ccccc1)CCN(C)C3 | 7.55 |
| COC(=O)C1=CNC=C(C(=O)OC)C1c1cc(OC)c(OC)c(OC)c1 | 2.38 |
| COc1ccc2[nH]c(=O)c(CN(C(=S)Nc3ccccc3OC)C3CCCC3)cc2c1 | 2.17 |
| COc1ccc(CCNc2nc(NCCC3CCCN3C)ncc2C(=O)NCc2ccccc2)cc1OC (stereo not given) | 1.92 |
| CC(=O)N(C1=C(N(C)C)C(=O)c2ccccc2C1=O)c1cc(C)cc(C)c1 | 15.4 |
| S=C(NN=Cc1ccccn1)NC1CC2C=CC1C2 (stereo not given) | 19.7 |
| CC(=O)N(C1=C(N(C)C)C(=O)c2ccccc2C1=O)c1ccc(F)cc1 | 31.1 |
